“And” between values parts separate entries of the source, which are not always exact repeats. Equal entries are not always repeated. A structure can be active in one record and inactive in another. The source made the active and inactive calls. Rule for the calls: active = hit-call score of the fitted dose curve at least 0.9, where 1 is the maximum; inactive = score below 0.9.
Tests used:
[1] = ATG_GLI_CIS: Attagene CIS-FACTORIAL HepG2 Assay for human Zinc Finger Protein GLI1 (AID 2282945); conditions: HepG2, Attagene cis-factorial reporter mRNA, GLI element; actives raise or lower the signal
Method in brief: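 Bidirectional curve fits relative to DMSO, using reporter mRNA levels from RT-PCR plus capillary electrophoresis. Cells were HepG2 transiently carrying cis-regulated reporter constructs, harvested 24 h after dosing.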

[2] = biological target: Bile acid receptor (Homo sapiens) (UniProt Q96RI1); experiment: ATG_IR1_CIS: Attagene CIS-FACTORIAL HepG2 Assay for human Nuclear Receptor Subfamily 1 Group H Member 4 (NR1H4), IR1 submotif (AID 2282946); conditions: IR1 reporter transcription, actives raise or lower the signal
Method in brief: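 Cells (human HepG2) carry transiently transfected cis-promoter reporter transcription units. Compounds are incubated 24 h, total RNA is reverse-transcribed and amplified, and labelled fragments are resolved by capillary electrophoresis. Curves use DMSO as baseline.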

[3] = ATG_GRE_CIS: Attagene CIS-FACTORIAL HepG2 Assay for human Glucocorticoid Response Elements (GRE) (AID 2282947); conditions: HepG2 GRE cis-reporter, Attagene multiplex mRNA; actives raise or lower the signal
Method in brief: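 Assay uses human hepatoma HepG2 cells transfected with cis-promoter reporter units, exposed 24 h. mRNA from reporters detected by RT-PCR plus capillary electrophoresis; DMSO serves as negative control and baseline.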

[4] = ATG_ISRE_CIS: Attagene CIS-FACTORIAL HepG2 Assay for human Interferon Regulatory Factor 1 (IRF1) binding to an Interferon-Stimulated Response Element (ISRE) (AID 2282948); conditions: HepG2 ISRE cis-reporter (Attagene), mRNA transcription readout; actives raise or lower the signal
Method in brief: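 HepG2 cells transiently transfected with multiplexed cis-promoter reporter units; after 24 h compound exposure, reporter mRNA quantified by RT-PCR, FAM labelling, HpaI digestion and capillary electrophoresis. Bidirectional fit versus DMSO baseline.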

[5] = ATG_M_32_CIS: Attagene CIS-FACTORIAL HepG2 Assay for M32 Transcription Factor (Internal Marker) (AID 2282949); conditions: HepG2 Attagene cis-factorial M32 reporter, mRNA; actives raise or lower the signal;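 note: background control marker of the multiplexed CIS panel rather than a real target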
Method in brief: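 Following 24 h chemical exposure of HepG2 cells transiently expressing cis-promoter reporter constructs, reporter transcript levels were determined by RT-PCR with fluorescent labelling and capillary electrophoresis, then fitted bidirectionally against DMSO.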

[6] = ATG_M_06_CIS: Attagene CIS-FACTORIAL HepG2 Assay for M06 Transcription Factor (Internal Marker) (AID 2282950); conditions: HepG2 Attagene CIS-FACTORIAL M06 internal marker reporter; actives raise or lower the signal
Method in brief: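 Measured 24 h post-dosing in transiently transfected HepG2 cells, this internal-marker endpoint reports reporter mRNA via RT-PCR with fluorescent primer extension and capillary electrophoresis. DMSO served as negative control and baseline for bidirectional fitting.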

[7] = biological target: Hypoxia-inducible factor 1-alpha (Homo sapiens) (UniProt Q16665); experiment: ATG_HIF1a_CIS: Attagene CIS-FACTORIAL HepG2 Assay for human Hypoxia Inducible Factor 1 (HIF1A) (AID 2282951); conditions: HepG2 Attagene cis-factorial HIF1a reporter transcription; actives raise or lower the signal
Method in brief: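 In this multiplexed cell assay, HepG2 cells bearing transfected cis reporters are dosed for 24 h and reporter mRNA is read by RT-PCR plus capillary electrophoresis; signal increases and decreases are both scored against DMSO.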

[8] = biological target: Heat shock factor protein 1 (Homo sapiens) (UniProt Q00613); experiment: ATG_HSE_CIS: Attagene CIS-FACTORIAL HepG2 Assay for human Heat Shock Transcription Factor 1 (HSE) (AID 2282953); conditions: HepG2 HSE cis-reporter, Attagene RNA transcription; actives raise or lower the signal
Method in brief: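 Reporter mRNA induction in HepG2 is measured 24 h after dosing, using transiently transfected multiplexed cis-regulated reporter units. Signal comes from capillary electrophoresis of labelled RT-PCR products, with DMSO as negative control.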

[9] = ATG_PBREM_CIS: Attagene CIS-FACTORIAL HepG2 Assay for human Phenobarbital-responsive Enhancer Module (PBREM) (AID 2282955); conditions: HepG2 PBREM cis-reporter, Attagene multiplexed transcription; actives raise or lower the signal
Method in brief: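 After a 24 h incubation with test chemical, transfected HepG2 cells yield total RNA; reporter-specific RT-PCR products are fluorescently labelled, HpaI-digested and resolved by capillary electrophoresis against ROX size standards.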

[10] = biological target: Paired box protein Pax-6 (Homo sapiens) (UniProt P26367); experiment: ATG_Pax6_CIS: Attagene CIS-FACTORIAL HepG2 Assay for human Paired Box 6 (PAX6) (AID 2282956); conditions: HepG2 CIS-FACTORIAL PAX6 reporter transcription, RNA readout; actives raise or lower the signal
Method in brief: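 HepG2 cells transiently transfected with multiplexed cis-promoter reporter units (endogenous TF activity) were dosed for 24 h. Reporter mRNA was quantified by RT-PCR, 6-FAM labeling, HpaI digestion and capillary electrophoresis; bidirectional fitting versus DMSO baseline.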

[11] = ATG_PXRE_CIS: Attagene CIS-FACTORIAL HepG2 Assay for human Pregnane X Receptor Element (PXRE) (AID 2282957); conditions: HepG2 Attagene CIS-FACTORIAL PXRE reporter, mRNA; actives raise or lower the signal
Method in brief: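 HepG2 cells transiently transfected with cis-regulated multiple reporter transcription units; endogenous factor activity measured as reporter mRNA 24 h after dosing. RT-PCR, fluorescent primer extension, HpaI digestion, capillary electrophoresis; bidirectional fit versus DMSO baseline.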

[12] = ATG_PPRE_CIS: Attagene CIS-FACTORIAL HepG2 Assay for human Peroxisome Proliferator-activated Response Element (PPRE) (AID 2282958); conditions: HepG2 PPRE cis-element reporter, Attagene transcription factor profiling; actives raise or lower the signal
Method in brief: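 Multiplexed reporter transcription units under cis-regulatory promoters were transfected into HepG2 cells to capture endogenous factor activity. A 24 h incubation preceded RNA isolation and fluorescent RT-PCR fragment analysis.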

[13] = ATG_RORE_CIS: Attagene CIS-FACTORIAL HepG2 Assay for human RAR-related Orphan Receptor Element (RORE) (AID 2282959); conditions: HepG2 Attagene cis-factorial RORE reporter, mRNA; actives raise or lower the signal
Method in brief: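 Fluorescence intensity of reporter-specific cDNA fragments, separated by capillary electrophoresis, gives the signal. Source: HepG2 liver cells transiently transfected with cis-element reporters and exposed 24 h; DMSO-normalized bidirectional fit.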

[14] = ATG_Sox_CIS: Attagene CIS-FACTORIAL HepG2 Assay for human SRY-box transcription factor (SOX) (AID 2282960); conditions: HepG2 Attagene cis-factorial SOX reporter, mRNA; actives raise or lower the signal
Method in brief: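 After 24 h of chemical treatment, transfected HepG2 reporter cells are lysed for total RNA. Transcript levels come from RT-PCR with labelled primer extension and capillary electrophoresis, analysed bidirectionally versus DMSO.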

[15] = biological target: Transcription factor Sp1 (Homo sapiens) (UniProt P08047); experiment: ATG_Sp1_CIS: Attagene CIS-FACTORIAL HepG2 Assay for human Specificity Protein 1 (Sp1) (AID 2282961); conditions: HepG2 Sp1 cis-reporter transcription, actives raise or lower the signal
Method in brief: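 Sp1-driven reporter mRNA, read as capillary electrophoresis fluorescence after RT-PCR, in transiently transfected HepG2 cells dosed for 24 h; signal change in either direction relative to DMSO.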

[16] = ATG_SREBP_CIS: Attagene CIS-FACTORIAL HepG2 Assay for human Sterol Regulatory Element Binding (SREBP) (AID 2282962); conditions: HepG2 Attagene cis-factorial SREBP reporter, mRNA; actives raise or lower the signal
Method in brief: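 HepG2 cells transiently transfected with multiplexed cis-element reporter units report endogenous transcription factor activity. After 24 h of chemical exposure, reporter mRNA was quantified by RT-PCR, 6-FAM labelling, HpaI digestion and capillary electrophoresis; bidirectional fits used DMSO as baseline.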

[17] = biological target: Signal transducer and activator of transcription 3 (Homo sapiens) (UniProt P40763); experiment: ATG_STAT3_CIS: Attagene CIS-FACTORIAL HepG2 Assay for human Signal Transducer and Activator of Transcription 3 (STAT3) (AID 2282963); conditions: HepG2, Attagene cis-factorial STAT3 reporter transcription; actives raise or lower the signal
Method in brief: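 After a 24 h compound incubation, total RNA from MRTU-transfected HepG2 cells was converted to cDNA and reporter sequences PCR-amplified, labelled and profiled by capillary electrophoresis. Gain and loss of signal were referenced to DMSO.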

[18] = ATG_TA_CIS: Attagene CIS-FACTORIAL HepG2 Assay for human TA Basal Promoter (AID 2282964); conditions: HepG2 Attagene CIS-factorial TA basal promoter reporter; actives raise or lower the signal
Method in brief: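 Cis-factorial format in HepG2: reporters report endogenous factors, not chimeric Gal4 fusions. After 24 h treatment, reporter transcripts were measured by RT-PCR-capillary electrophoresis fluorescence, analysed bidirectionally versus DMSO.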

[19] = ATG_MRE_CIS: Attagene CIS-FACTORIAL HepG2 Assay for human Metal Responsive Element (MRE) (AID 2282954); conditions: HepG2 MRE cis-reporter transcription, Attagene multiplex; actives raise or lower the signal
Method in brief: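 After a 24 h chemical exposure, transiently transfected HepG2 cells yield RNA whose reporter sequences are amplified, FAM-labelled and sized by capillary electrophoresis. Curves are fitted bidirectionally relative to DMSO.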

[20] = biological target: Hepatocyte nuclear factor 6 (Homo sapiens) (UniProt Q9UBC0); experiment: ATG_HNF6_CIS: Attagene CIS-FACTORIAL HepG2 Assay for human Hepatocyte Nuclear Factor 6 (HNF6) (AID 2282952); conditions: HepG2 Attagene cis-factorial HNF6 reporter transcription; actives raise or lower the signal
Method in brief: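 HepG2 cells transiently transfected with cis-element-driven multiple reporter transcription units, dosed 24 h; reporter mRNA quantified by RT-PCR, FAM primer extension, HpaI digestion and capillary electrophoresis; bidirectional fit versus DMSO baseline.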

Measured: AC50

Chain of Paired box protein Pax-6 (Homo sapiens) (P26367 whole entry, looked up): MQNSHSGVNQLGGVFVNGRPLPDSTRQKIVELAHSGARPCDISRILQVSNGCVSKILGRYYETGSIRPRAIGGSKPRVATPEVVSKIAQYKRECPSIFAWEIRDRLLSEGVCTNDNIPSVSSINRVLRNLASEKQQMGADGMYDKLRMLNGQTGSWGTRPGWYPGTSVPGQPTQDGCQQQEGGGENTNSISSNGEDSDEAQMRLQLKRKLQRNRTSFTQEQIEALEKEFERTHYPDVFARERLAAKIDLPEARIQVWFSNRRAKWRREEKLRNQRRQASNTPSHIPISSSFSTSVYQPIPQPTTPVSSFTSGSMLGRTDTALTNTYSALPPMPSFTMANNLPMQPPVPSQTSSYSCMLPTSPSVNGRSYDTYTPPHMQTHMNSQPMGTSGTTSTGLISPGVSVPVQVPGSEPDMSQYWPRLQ
Chain of Heat shock factor protein 1 (Homo sapiens) (Q00613 whole entry, looked up): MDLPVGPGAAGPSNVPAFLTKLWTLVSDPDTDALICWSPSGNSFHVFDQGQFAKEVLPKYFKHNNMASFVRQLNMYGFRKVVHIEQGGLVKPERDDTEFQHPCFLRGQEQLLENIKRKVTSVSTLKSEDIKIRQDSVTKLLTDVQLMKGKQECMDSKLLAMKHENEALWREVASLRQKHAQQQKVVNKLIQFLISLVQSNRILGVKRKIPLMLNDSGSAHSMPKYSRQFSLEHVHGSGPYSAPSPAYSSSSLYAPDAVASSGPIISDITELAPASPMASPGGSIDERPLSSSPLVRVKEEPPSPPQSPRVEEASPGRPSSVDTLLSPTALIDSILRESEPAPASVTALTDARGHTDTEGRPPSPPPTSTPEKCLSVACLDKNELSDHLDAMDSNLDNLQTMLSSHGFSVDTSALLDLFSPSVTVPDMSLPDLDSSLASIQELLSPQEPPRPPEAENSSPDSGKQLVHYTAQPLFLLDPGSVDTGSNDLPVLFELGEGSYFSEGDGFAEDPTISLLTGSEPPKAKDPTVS
Chain of Hypoxia-inducible factor 1-alpha (Homo sapiens) (Q16665 whole entry, looked up): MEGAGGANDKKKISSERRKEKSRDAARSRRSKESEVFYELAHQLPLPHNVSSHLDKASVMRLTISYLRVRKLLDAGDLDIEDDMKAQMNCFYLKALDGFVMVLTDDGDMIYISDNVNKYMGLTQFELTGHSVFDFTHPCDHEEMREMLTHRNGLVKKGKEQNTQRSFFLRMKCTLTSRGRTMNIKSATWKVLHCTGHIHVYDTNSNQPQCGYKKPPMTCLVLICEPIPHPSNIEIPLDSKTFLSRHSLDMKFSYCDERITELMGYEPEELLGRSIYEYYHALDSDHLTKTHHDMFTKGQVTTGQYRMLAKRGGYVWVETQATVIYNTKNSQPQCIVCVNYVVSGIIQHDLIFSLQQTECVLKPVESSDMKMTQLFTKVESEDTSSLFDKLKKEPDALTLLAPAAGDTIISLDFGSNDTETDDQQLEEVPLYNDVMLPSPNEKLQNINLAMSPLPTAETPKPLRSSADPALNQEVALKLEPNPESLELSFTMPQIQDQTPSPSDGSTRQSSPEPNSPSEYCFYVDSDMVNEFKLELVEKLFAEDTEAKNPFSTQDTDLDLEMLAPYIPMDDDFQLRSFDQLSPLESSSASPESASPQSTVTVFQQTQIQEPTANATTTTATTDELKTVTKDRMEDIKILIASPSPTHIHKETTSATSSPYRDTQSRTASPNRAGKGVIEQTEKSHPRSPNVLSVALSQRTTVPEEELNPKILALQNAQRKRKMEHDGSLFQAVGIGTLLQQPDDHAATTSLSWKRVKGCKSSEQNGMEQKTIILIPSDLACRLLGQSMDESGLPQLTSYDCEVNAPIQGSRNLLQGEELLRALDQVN
Chain of Transcription factor Sp1 (Homo sapiens) (P08047 whole entry, looked up): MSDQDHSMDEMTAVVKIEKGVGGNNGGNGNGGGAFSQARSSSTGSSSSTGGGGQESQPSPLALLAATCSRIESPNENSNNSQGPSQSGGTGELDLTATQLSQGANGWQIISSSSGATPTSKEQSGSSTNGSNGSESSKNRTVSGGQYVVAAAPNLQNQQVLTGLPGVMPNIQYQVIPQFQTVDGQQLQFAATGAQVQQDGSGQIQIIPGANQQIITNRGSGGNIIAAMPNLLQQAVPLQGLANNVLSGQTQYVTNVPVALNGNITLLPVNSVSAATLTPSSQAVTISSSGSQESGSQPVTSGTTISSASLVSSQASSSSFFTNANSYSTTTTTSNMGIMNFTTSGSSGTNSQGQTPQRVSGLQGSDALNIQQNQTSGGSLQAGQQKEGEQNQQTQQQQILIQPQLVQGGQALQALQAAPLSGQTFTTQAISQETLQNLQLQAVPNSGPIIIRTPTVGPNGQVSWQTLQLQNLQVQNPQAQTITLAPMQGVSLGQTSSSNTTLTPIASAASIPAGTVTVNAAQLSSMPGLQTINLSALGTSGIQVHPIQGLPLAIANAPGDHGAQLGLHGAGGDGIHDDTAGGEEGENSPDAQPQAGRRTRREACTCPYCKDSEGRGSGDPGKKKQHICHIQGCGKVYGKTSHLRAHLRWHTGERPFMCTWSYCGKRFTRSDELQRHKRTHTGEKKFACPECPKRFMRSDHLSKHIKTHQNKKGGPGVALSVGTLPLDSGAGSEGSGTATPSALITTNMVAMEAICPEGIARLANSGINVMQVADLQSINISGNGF
Chain of Signal transducer and activator of transcription 3 (Homo sapiens) (P40763 whole entry, looked up): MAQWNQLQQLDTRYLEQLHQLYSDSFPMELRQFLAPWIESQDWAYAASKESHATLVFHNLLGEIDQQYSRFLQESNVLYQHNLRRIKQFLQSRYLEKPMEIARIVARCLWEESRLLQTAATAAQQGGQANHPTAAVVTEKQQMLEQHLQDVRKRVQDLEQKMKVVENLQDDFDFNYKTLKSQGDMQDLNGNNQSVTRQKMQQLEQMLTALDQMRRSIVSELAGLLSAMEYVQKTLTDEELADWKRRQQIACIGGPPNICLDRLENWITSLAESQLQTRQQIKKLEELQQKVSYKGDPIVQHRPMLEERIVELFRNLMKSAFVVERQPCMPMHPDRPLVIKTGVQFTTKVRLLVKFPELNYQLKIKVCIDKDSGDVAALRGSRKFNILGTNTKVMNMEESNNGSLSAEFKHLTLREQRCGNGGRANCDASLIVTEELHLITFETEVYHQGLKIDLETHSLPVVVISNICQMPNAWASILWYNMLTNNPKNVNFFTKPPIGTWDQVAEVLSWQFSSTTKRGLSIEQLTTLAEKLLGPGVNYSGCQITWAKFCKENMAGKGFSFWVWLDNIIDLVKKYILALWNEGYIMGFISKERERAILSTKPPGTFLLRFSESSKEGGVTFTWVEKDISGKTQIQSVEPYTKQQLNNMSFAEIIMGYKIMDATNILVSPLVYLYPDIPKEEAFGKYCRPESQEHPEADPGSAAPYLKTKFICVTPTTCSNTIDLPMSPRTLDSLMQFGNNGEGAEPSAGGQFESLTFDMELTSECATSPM
Chain of Hepatocyte nuclear factor 6 (Homo sapiens) (Q9UBC0 whole entry, looked up): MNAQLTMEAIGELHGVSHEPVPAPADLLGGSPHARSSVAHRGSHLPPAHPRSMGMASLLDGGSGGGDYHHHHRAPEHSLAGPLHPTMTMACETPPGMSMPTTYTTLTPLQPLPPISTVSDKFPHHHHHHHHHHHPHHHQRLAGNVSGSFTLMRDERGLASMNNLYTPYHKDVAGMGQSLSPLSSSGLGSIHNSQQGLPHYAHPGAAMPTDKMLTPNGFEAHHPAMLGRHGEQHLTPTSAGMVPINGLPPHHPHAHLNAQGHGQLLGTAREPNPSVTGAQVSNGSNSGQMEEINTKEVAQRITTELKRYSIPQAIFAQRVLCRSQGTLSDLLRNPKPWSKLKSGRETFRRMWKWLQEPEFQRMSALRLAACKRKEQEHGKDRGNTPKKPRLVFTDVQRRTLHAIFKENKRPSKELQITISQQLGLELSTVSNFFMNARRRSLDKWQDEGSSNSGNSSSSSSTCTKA
Chain of Bile acid receptor (Homo sapiens) (Q96RI1 whole entry, looked up, the tested form may be a part): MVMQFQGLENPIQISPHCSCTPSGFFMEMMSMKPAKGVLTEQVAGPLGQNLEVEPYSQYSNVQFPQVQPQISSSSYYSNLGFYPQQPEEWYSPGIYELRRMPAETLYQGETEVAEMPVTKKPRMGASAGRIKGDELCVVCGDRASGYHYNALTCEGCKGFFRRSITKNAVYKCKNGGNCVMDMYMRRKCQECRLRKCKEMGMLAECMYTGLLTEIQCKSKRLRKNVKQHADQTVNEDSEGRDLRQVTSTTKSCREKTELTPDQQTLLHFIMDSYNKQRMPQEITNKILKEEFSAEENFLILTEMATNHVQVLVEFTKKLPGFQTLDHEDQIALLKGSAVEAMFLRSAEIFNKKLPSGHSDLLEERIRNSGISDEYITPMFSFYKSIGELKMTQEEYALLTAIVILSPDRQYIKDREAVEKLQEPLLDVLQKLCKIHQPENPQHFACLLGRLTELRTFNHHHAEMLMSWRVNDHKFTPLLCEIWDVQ

CC(C)(C)c1cc(C(C)(C)C)c(O)c(C(C)(C)C)c1
inactive: [1] | [3] | [4] | [5] | [6] | [7] | [8] | [9] | [10] | [13] | [14] | [15] | [16] | [17] | [18]
active: [2] 698 nM and 2.29 µM | [4] 138 µM | [7] 100 µM | [11] 3.08 µM and 6.33 µM | [12] 416 nM and 8.82 µM | [15] 80.6 µM | [16] 11.7 µM

CN1CCN(c2ccccc2/C=C2\SCCN(c3ccc(Cl)c(Cl)c3)C2=O)CC1
active: [11] 2.88 µM | [16] 5.37 µM
not listed: [20]
inactive: all other assays above

CCCCC[C@H](O)CC(=O)CCc1ccc(O)c(OC)c1
active: [2] 149 µM | [11] 18.1 µM | [15] 166 µM
not listed: [20]
inactive: all other assays above

OCCC(F)(F)C(F)(F)C(F)(F)C(F)(F)C(F)(F)C(F)(F)F
inactive: [1] | [2] | [3] | [4] | [5] | [6] | [7] | [20] | [8] | [9] | [10] | [11] | [12] | [13] | [14] | [15] | [16] | [17] | [18]
active: [2] 187 µM | [3] 133 µM | [4] 100 µM | [5] 100 µM | [8] 100 µM | [10] 176 µM | [16] 100 µM

CC(C)(C)c1cccc(C(C)(C)C)c1O
active: [4] 162 µM | [7] 173 µM | [10] 162 µM | [15] 165 µM
not listed: [13] | [19]
inactive: all other assays above
